CDK5 p35 inh = blocks human CDK5/p35 kinase activity. Q00535+Q15078. Recombinant CDK5/p35, ADP-Glo luminescence, 60 min. inhibition, % at 10 µM. 0.01% of 330,000 active. AID 488839;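 active = highest replicate inhibition of at least 50% and at least 75% of replicates reaching 50%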;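 note: plate controls were DMSO neutral control for no effect and GW8510 at 10 µM for full effect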
Target sequence (Q00535 whole entry, looked up): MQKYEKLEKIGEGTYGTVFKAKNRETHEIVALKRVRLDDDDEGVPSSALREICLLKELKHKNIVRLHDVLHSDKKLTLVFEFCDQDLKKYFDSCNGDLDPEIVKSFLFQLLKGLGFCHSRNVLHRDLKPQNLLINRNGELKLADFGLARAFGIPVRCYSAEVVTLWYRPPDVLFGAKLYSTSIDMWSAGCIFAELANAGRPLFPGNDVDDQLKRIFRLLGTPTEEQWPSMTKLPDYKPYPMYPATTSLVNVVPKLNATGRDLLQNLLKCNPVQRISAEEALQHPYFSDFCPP
Target sequence (Q15078 whole entry, looked up): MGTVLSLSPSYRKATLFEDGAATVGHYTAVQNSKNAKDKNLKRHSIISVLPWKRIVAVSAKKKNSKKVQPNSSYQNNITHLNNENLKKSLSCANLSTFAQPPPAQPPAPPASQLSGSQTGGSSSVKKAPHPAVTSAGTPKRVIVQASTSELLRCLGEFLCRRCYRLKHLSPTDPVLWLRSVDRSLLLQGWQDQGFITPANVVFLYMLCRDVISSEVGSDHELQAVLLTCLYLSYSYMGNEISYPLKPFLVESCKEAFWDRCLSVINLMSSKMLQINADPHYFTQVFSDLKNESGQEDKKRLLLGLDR
SUMO Mot1 rescue = blocks SUMOylation pathway, rescuing yeast Mot1-301 growth. S. cerevisiae Mot1-301 growth rescue, ATP luminescence, 38.5C; percent above DMSO median, 100 means doubled. growth rescue, % at 18.8 µM. 1% of 320,000 active. AID 2716;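 active = every valid replicate shows activation above 250% relative to neutral control wells; inactive = the rest, any valid replicate at or below 250%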;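 note: OY570 slx delta 5 strain wells were the positive control but not used for scaling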
ALR H2O2 inh = inhibitors of human sulfhydryl oxidase ALR; inhibition, % (no concentration beside the values); P55789; 3.8% of 290,000 active; purified ALR, DTT oxidation, H2O2 HRP-luminol luminescence;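 active = mean replicate inhibition above about 79%, with every replicate also reaching it, limit read from the data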
N-glyco inh = blocks N-linked glycosylation in D54 reporter cells | D54 ERlucT glycosylation luciferase reporter, 24 h; percent of 100 nM tunicamycin response | AID 588692 | reporter increase, % at 12.5 µM | 0.23% of 360,000 active;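 active = mean luciferase reporter signal, scaled so untreated is 0 and the glycosylation-blocking control 100, at or above a set limit in every replicate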;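 note: luciferase carries N-glycosylation sites so blocking glycosylation raises the light; 0% = median of neutral control wells and 100% = median of 100 nM tunicamycin wells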
NSD2 inh = inhibitors of human histone methyltransferase NSD2; O96028; NSD2 peptide methylation, AlphaScreen, 120 min; inhibition, % at 12.5 µM; 0.54% of 310,000 active; in the data active = inhibition above about 50%
CASP6 VEID inh = blocks human caspase-6 cleavage activity. 0.53% of 350,000 active. purified caspase-6, Z-VEID-R110 cleavage fluorescence. inhibition, % at 12.5 µM;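 active = mean inhibition across replicates at least about 35%, with every replicate also reaching that limit, limit read from the data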;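 note: 0% = median of neutral control wells and 100% = no fluorescence left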
* hit, by the source's call. Rows were chosen to be rich in hits. Some 3.9% of all compounds tested hit in one or more screens of this group.

How did Cc1c(N=Cc2ccccn2)c(=O)n(-c2ccccc2)n1C do in these assays?
CDK5 p35 inh: 0; SUMO Mot1 rescue: 8; ALR H2O2 inh: 98*; N-glyco inh: 0; NSD2 inh: 1

Results for COc1cccc(S(=O)(=O)N[C@H]2CC[C@@H](CCn3cc(-c4ccccc4OC)nn3)O[C@H]2CO)c1 ?
CASP6 VEID inh: 2

How did Cc1ccc(C(=O)/C=C\C(=O)c2ccc(C)cc2)cc1 do in these assays?
CDK5 p35 inh: -5; SUMO Mot1 rescue: 103; ALR H2O2 inh: 98*; N-glyco inh: 19; NSD2 inh: 3; CASP6 VEID inh: -4

What do the screens show for `COc1cc(/C=C/C2=NC(=O)C(C)(C)O2)ccc1O`?
SUMO Mot1 rescue: -6; ALR H2O2 inh: 99*

What do the screens show for `CN(C)c1ccc(/C=C2\SC(N3CCCCC3)=NC2=O)cc1`?
CDK5 p35 inh: 0; SUMO Mot1 rescue: -3; ALR H2O2 inh: 99*; N-glyco inh: -12; NSD2 inh: 4; CASP6 VEID inh: 1

What do the screens show for `NC(=O)C1CCN(C(=O)CSc2nc3ccccc3s2)CC1`?
CDK5 p35 inh: -2; SUMO Mot1 rescue: 23; ALR H2O2 inh: 98*; N-glyco inh: 1; NSD2 inh: 3; CASP6 VEID inh: 0

What do the screens show for `CC(C)NC(=O)Nc1ccc2c(c1)C(=O)N([C@H](C)CO)C[C@H](C)[C@@H](CN(C)S(=O)(=O)c1ccc(Cl)cc1)OCCCC[C@@H](C)O2`?
CASP6 VEID inh: -2

How did O=[N+]([O-])c1ccccc1/C=C/C=N/n1c(-c2ccccc2F)n[nH]c1=S do in these assays?
CDK5 p35 inh: -3; SUMO Mot1 rescue: -13; ALR H2O2 inh: 98*; N-glyco inh: 0; NSD2 inh: 10; CASP6 VEID inh: 2

What do the screens show for `O=C(Nc1cccc(-c2cn3ccccc3n2)c1)c1ccccc1`?
CDK5 p35 inh: 0; SUMO Mot1 rescue: 2; ALR H2O2 inh: 95*; N-glyco inh: -1; NSD2 inh: -4; CASP6 VEID inh: 3

Results for C[C@H]1CN([C@@H](C)CO)C(=O)c2cc(NC(=O)Nc3ccc4c(c3)OCO4)ccc2O[C@H]1CN(C)CC1CCCCC1 ?
CASP6 VEID inh: 4

How did O=C(C[C@H]1C[C@@H]2c3cc(NC(=O)NC4CCCCC4)ccc3O[C@@H]2[C@@H](CO)O1)NCc1ccccc1 do in these assays?
CASP6 VEID inh: -2

Results for COc1cc(/C=C(\C#N)c2nc3ccccc3[nH]2)cc(Br)c1OCc1ccccc1 ?
CDK5 p35 inh: 1; SUMO Mot1 rescue: 487*; N-glyco inh: 1; NSD2 inh: -1; CASP6 VEID inh: -4

How did O=C(CSCCc1ccccn1)Nc1cccnc1Cl do in these assays?
CDK5 p35 inh: -4; SUMO Mot1 rescue: -10; ALR H2O2 inh: 8; N-glyco inh: -1; NSD2 inh: -1

What do the screens show for `O=C(Nc1cccc(F)c1)c1cccnc1N1CCOCC1`?
CDK5 p35 inh: -4; SUMO Mot1 rescue: -10; ALR H2O2 inh: 85*; N-glyco inh: -1; NSD2 inh: 0; CASP6 VEID inh: 1

Results for CCOc1ccc(N2Nc3n[nH]c(N)c3N2)cc1 ?
CDK5 p35 inh: -4; SUMO Mot1 rescue: -37; N-glyco inh: 2; NSD2 inh: 4

What do the screens show for `N=c1c(S(=O)(=O)c2ccc(Cl)cc2)cc2c(=O)n3ccccc3nc2n1CCc1ccccc1`?
CDK5 p35 inh: -3; SUMO Mot1 rescue: -10; ALR H2O2 inh: -15; N-glyco inh: 50*; NSD2 inh: 1; CASP6 VEID inh: -1

How did Cc1ccc(-c2cc(C(=O)NC3=NCCS3)c3ccccc3n2)cc1C do in these assays?
CDK5 p35 inh: -1; SUMO Mot1 rescue: -7; ALR H2O2 inh: 90*; N-glyco inh: -9; NSD2 inh: -2

How did COc1cccc(C#Cc2cnc3c(c2)C(=O)N([C@@H](C)CO)C[C@H](C)[C@H](CN(C)C(=O)C2CC2)O3)c1 do in these assays?
CASP6 VEID inh: 1

How did N#Cc1c(SCC(=O)Nc2ccc(Cl)cc2Cl)sc2c(O)cc(=O)[nH]c12 do in these assays?
CDK5 p35 inh: 0; SUMO Mot1 rescue: -4; ALR H2O2 inh: 99*; N-glyco inh: 4; CASP6 VEID inh: 40*

What do the screens show for `Cc1cc(NC(=O)c2ccc(NC(=O)C3CCCO3)cc2)ccc1Br` (configuration not stated)?
CDK5 p35 inh: 2; SUMO Mot1 rescue: 2; ALR H2O2 inh: 5; N-glyco inh: -4; NSD2 inh: -2; CASP6 VEID inh: 1

What do the screens show for `Nn1c(SCC(=O)Nc2ccc3c(c2)OCCO3)nnc(CCC(=O)O)c1=O`?
CDK5 p35 inh: 1; SUMO Mot1 rescue: -5; ALR H2O2 inh: 93*; N-glyco inh: 2; NSD2 inh: 3; CASP6 VEID inh: 4

What do the screens show for `O=C(C[C@@H]1C[C@@H]2c3cc(NC(=O)C4CCOCC4)ccc3O[C@@H]2[C@H](CO)O1)NCc1ccccc1F`?
CASP6 VEID inh: 4

Results for O=C(c1cccc(F)c1)N1C[C@@H]2[C@H](c3ccccc31)[C@@H](CO)N2C(=O)Cc1ccccc1 ?
CASP6 VEID inh: 1

Results for COCCn1c(C)cc(C(=O)COC(=O)c2ccc([N+](=O)[O-])o2)c1C ?
CDK5 p35 inh: 1; SUMO Mot1 rescue: 2; ALR H2O2 inh: -21; N-glyco inh: -6; NSD2 inh: 15; CASP6 VEID inh: 2

How did COc1cccc(-c2nc(CS(=O)(=O)CC(=O)Nc3ccccc3Br)c(C)o2)c1 do in these assays?
CDK5 p35 inh: 0; SUMO Mot1 rescue: 0; ALR H2O2 inh: 94*; N-glyco inh: -1; NSD2 inh: 0; CASP6 VEID inh: 3

How did CCC(=O)N(Cc1cc2ccc(C)cc2n2nnnc12)C1CCCCC1 do in these assays?
CDK5 p35 inh: -2; SUMO Mot1 rescue: 14; ALR H2O2 inh: -21; N-glyco inh: 0; NSD2 inh: 12

Results for CNC[C@H]1OCCCC[C@H](C)Oc2ccc(NS(=O)(=O)c3ccc(OC)cc3)cc2C(=O)N([C@@H](C)CO)C[C@H]1C ?
CASP6 VEID inh: 1

What do the screens show for `COc1cc(C(=O)NNc2nc3cc4c(cc3s2)OCO4)cc(OC)c1OC`?
CDK5 p35 inh: -1; SUMO Mot1 rescue: -16; ALR H2O2 inh: 99*; N-glyco inh: 1; CASP6 VEID inh: 1
